Shown are actives, neighbours in structure and some others; about 4% of the full set was active somewhere.
Rv3671c inh – Rv3671c (M. tuberculosis) protease inhibition; P9WHR9; inhibition, % at 5.96 µM; actives 0.048% (n = 320,000); AID 2606; in the data active means inhibition above about 38%;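 further: extracellular domain of Rv3671c used as enzyme; 0% = enzyme with DMSO and 100% = no enzyme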
GDH-TPI inh – counter-screen for M. tuberculosis FBA inhibitors: GDH-TPI coupled enzymes | GDH-TPI coupled enzyme counterscreen, NADH absorbance | inhibition, % at 4.8 µM | actives 1.2% (n = 360,000) | AID 588335; in the data active means inhibition above about 30%;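 further: 0% = DMSO wells and 100% = wells lacking the enzyme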
Mtb UGM inh – blocks M. tuberculosis UGM enzyme. P9WIQ1. purified UGM, fluorescence polarization probe displacement. inhibition, % at 10 µM. actives 0.06% (n = 320,000). AID 504406; in the data active means inhibition above about 10%, passing the limit was not always enough
Target sequence (P9WIQ1 whole entry, looked up): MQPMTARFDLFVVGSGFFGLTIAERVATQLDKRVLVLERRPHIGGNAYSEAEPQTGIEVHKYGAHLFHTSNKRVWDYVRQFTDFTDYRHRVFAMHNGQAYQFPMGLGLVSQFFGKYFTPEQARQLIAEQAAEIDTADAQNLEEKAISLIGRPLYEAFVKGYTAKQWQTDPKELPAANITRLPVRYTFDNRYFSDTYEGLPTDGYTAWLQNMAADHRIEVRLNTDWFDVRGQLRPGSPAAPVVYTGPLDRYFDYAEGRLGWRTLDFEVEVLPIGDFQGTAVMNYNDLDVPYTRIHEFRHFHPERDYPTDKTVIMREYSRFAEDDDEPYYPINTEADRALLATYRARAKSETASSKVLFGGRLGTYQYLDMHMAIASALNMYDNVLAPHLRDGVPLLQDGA
Mtb betalactam – beta-lactam sensitization of Mtb H37Rv; M. tuberculosis H37Rv growth with meropenem, percent inhibition; inhibition, % at 25 µM; actives 0.27% (n = 330,000); call rule not given here;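 further: growth measured after seven days incubation then overnight dye step; 0% = bacteria only wells and 100% = bacteria with antibiotic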
FBA Mtb inh – inhibits M. tuberculosis FBA enzyme. inhibition, % at 1 µM. actives 2.3% (n = 360,000). AID 588726. purified M. tuberculosis FBA, fluorescence read-out. P9WQA3; in the data active means inhibition above about 27%;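 further: 0% = vehicle and 100% = reference inhibitor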
RecA splice inh – blocks M. tuberculosis RecA intein splicing | inhibition, % (test concentration not listed) | AID 2221 | actives 0.75% (n = 290,000) | P9WHJ3 | cell-free RecA intein splicing, fluorescence; in the data active means inhibition above about 30%;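 further: 0% = vehicle wells and 100% = reference inhibitor control wells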
* marks the source's active call; other numbers are inactive results; . = not tested or not shown; + = active, no number.

SMILES	Rv3671c inh	GDH-TPI inh	Mtb UGM inh	Mtb betalactam	FBA Mtb inh	RecA splice inh
Cc1ccccc1CNC(=O)C(C)Sc1ccccc1 (stereo unspecified)	.	7	.	.	0	.
CCOc1cc(/C=N\NC(=O)c2ccc(C)nc2)cc([N+](=O)[O-])c1O	11	49*	-1	37	-10	1
CNc1cncc(-c2cnn(CC(C)C)c2)n1	.	20	.	.	+	.
CN(C(=O)COC(=O)CNC(=O)c1ccc(C(C)(C)C)cc1)c1c(N)n(Cc2ccccc2)c(=O)[nH]c1=O	7	-4	0	-6	-2	4
O=C(CCCn1c(SCc2cc(=O)n3ccccc3n2)nc2ccccc2c1=O)NCC1CCCO1 (stereo unspecified)	-5	33*	-2	1	6	0
Cc1cc(N(CCCl)CCCl)ccc1/C=N/NC(=O)c1ccco1	1	49*	-2	11	0	-4
COc1cc(/C=N/Nc2nn3cnnc3c3ccccc23)ccc1O	7	32*	0	-6	-1	-3
COc1ccc(/C=C(/NC(=O)/C=C/c2ccccc2)C(=O)NCCCCCC(=O)O)cc1	-2	32*	2	-3	1	0
COc1cc2ccc(=O)oc2cc1O	-4	20	2	-10	+	.
COc1cccc(NC(=O)CN(C)C(=O)c2ccc(NC(=O)CC3SC(N4CCCC4)=NC3=O)cc2)c1 (stereo unspecified)	.	-8	.	.	-1	.
O=C(OC1CO[C@H]2O[C@@H]1[C@H](OC(=O)c1ccccc1)[C@H]2OC(=O)c1ccccc1)c1ccccc1 (stereo partly specified)	-1	-5	1	-3	2	3
O=C(N/N=C/C(Cl)=C/c1ccccc1)c1ccco1	-7	35*	1	-2	-10	-6
Cc1nn(-c2ccccc2)c2nc(N)c(C(N)=O)cc12	3	20	1	1	71*	0
CCOC1=C2[C@@H](CN(S(=O)(=O)c3ccc(C)cc3)[C@H]2c2cccc3ccccc23)[C@H]2C(=O)N(C3CCCCC3)C(=O)[C@H]2C1	.	.	.	.	2	.
COc1cccc(C(=O)NC(=S)Nc2ccc(N3CCCC3)cc2)c1	13	5	1	22	1	-1
CNc1cnc(-c2cccc(C(=O)N3CCOCC3)c2)cn1	.	15	.	.	135*	.
Cc1cnc(NC(=O)c2cccc(S(=O)(=O)N3CCOCC3)c2)s1	6	26	-2	-8	-1	.
COc1ccc(N(CC(=O)Nc2ccccc2F)S(=O)(=O)c2ccc(OC)c(OC)c2)cc1	-6	1	1	1	1	3
COCc1cc(C)nc2sc(C(=O)Nc3ccc(C(=O)OC)cc3)c(N)c12	3	7	1	12	1	-3
CCn1cc(/C=C(\NC(=O)c2ccccc2)C(=O)NCCN2CCOCC2)c2ccccc21	.	48*	.	.	-4	.
COc1cc(OC)cc(-c2c(-c3ccc(C(C)=O)cc3)c3cc(-c4cccc5[nH]ccc45)ccc3n2C)c1	-8	36*	4	-7	13	.
Cc1ccc(C(=O)CCC(=O)OCC(=O)NNC(=O)c2ccccc2Cl)cc1	-5	5	1	-2	-4	.
O=C(N/N=C/c1ccc(-c2cccc(C(F)(F)F)c2)o1)c1ccccc1Br	-22	54*	3	4	2	-4
CNC(=O)C[C@H]1C(=O)N(c2ccccc2)C[C@@H]1C	.	3	.	.	0	.
COc1ccc(C(c2c(O)cc(C)oc2=O)c2c(O)cc(C)oc2=O)cc1	-2	0	2	-5	3	-2
SMILES	Rv3671c inh	GDH-TPI inh	Mtb UGM inh	Mtb betalactam	FBA Mtb inh	RecA splice inh
O=C(COC(=O)COc1ccc(Cl)cc1Cl)NC1CCS(=O)(=O)C1 (stereo unspecified)	8	1	5	3	2	.
COc1ccc(-c2sc3cc(OC)c(OC)cc3c2-c2ccc(O)cc2)cc1	14	-2	-2	-4	4	.
CC1(C)Oc2cc3oc(-c4cc(O)cc(O)c4)cc3cc2CC1O (stereo unspecified)	2	29	-1	15	89*	-1
CCN1CCN(c2cc(C)c3cc(NC(=O)CCC(=O)N4CCN(c5ccccc5)CC4)ccc3n2)CC1	9	5	-2	4	25	2
O=C(CSCc1ccc(Cl)cc1)N/N=C/c1c(Cl)cccc1Cl	-1	-3	3	-6	0	3
CCN1C(=O)N(CC)c2cccc3cccc1c23	5	15	1	-9	2	-1
COc1cc2c[n+](C)c3c4ccccc4ccc3c2cc1OC	.	20	.	.	120*	.
Cc1ccc2c(c1)c1ncnc(N3CCOCC3)c1n2C	12	10	1	-1	126*	-3
Cc1cc(=O)oc2c(C(=O)/C=C\c3cccs3)c(O)ccc12	-3	42*	-3	66	1	-3
COC(=O)c1nccnc1N	.	-2	.	.	146*	.
Cc1nc(SCC(=O)Nc2ccc3[nH]c(=O)[nH]c3c2)nc(C)c1C	7	10	-1	-6	-1	.
CN(C)c1ccc(/C=N/NC(=O)c2cccc(N3CCCC3=O)c2)cc1	6	46*	-4	-1	-8	-3
C[C@H]1CN([C@@H](C)CO)S(=O)(=O)c2ccc(Br)cc2O[C@@H]1CN(C)C(=O)C1CCOCC1	.	5	.	.	-1	.
Oc1c(Br)cc(/C=N/n2c(-c3ccccc3)n[nH]c2=S)cc1Br	.	31*	-1	-1	-1	1
COc1ccc(S(=O)(=O)N2CCCCC2)cc1NC(=O)CCNC(=O)c1ccco1	.	2	.	.	-2	.
COc1ccccc1Oc1cc(C#N)c(C#N)cc1-n1nnc2ccccc21	4	4	-1	11	-3	42*
Cc1nn(-c2ccccc2)c(Cl)c1C(=O)OCC(=O)NCCc1ccccc1	.	3	1	5	-1	1
Cc1ccc2nc3n(c(=O)c2c1)-c1cc2ccccc2cc1C(=O)NC3CC(C)C (stereo unspecified)	.	-3	.	.	-2	.
C(=C\c1nnc(-c2cccs2)o1)/c1ccccc1	-12	51*	-1	9	18	-2
COC(=O)C1=CO[C@H](C)[C@H]2CN3CC[C@@]4(C(=O)Nc5ccccc54)[C@@H]3C[C@H]12	-4	13	0	-5	5	0
Nc1ccc(-c2cn3cccnc3n2)cc1	.	38*	.	.	8	-2
O=C(Nc1nnc(SCc2ccc(Cl)cc2)s1)c1ccco1	-3	32*	0	-5	-2	-2
Cn1c(=O)c2c(nc(-c3ccc(N(CCCl)CCCl)cc3)n2C)n(C)c1=O	.	39*	.	.	+	.
Fc1ccc(-c2nc3nc4ccccc4nc3n2Cc2ccco2)cc1	-6	40*	-1	-7	-3	0
COc1ccc(NC(=O)CSc2nnc(-c3cccs3)n2N)c(OC)c1	9	-5	-1	-12	0	7

Compound activity as filed in PubChem BioAssay.
